Assay outcomes (PubChem BioAssay)
The list is not random: actives were taken first. Their share in the collection is about 2.8%.
PI5P4Ka inh – inhibitors of human PI5P4K alpha | PI5P4Kalpha enzyme, ADP-Glo luminescence, 60 min; hits give low values | max response, % | 330,000 compounds, 1.2% hits; active means max response of -50% or lower; inconclusive means between -30% and -50%; inactive means -30% or higher; further: value at the top dose of about 77 µM; on the % scale 0 is the no-effect control and ±100 the full control effect
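Quantitative HTS of the MLSMR library against PI5P4Kalpha with substrate. ATP added last at 5 microM final; room temperature, 60 minutes. Remaining ATP depleted, ADP converted and read as luminescence.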
Pol kappa inh – inhibitors of human DNA polymerase kappa; Potency, µM (titrated, usually from 107 µM), for the others: at the highest dose activity, negative = inhibition, usual class: inhibitors; Q9UBT6; AID 588579; purified Pol kappa, fluorescent DNA synthesis assay, 10 min; 400,000 compounds, 0.53% hits; further: potency means the concentration at half of the fitted maximal effect; on the % scale 0 is the no-effect control and ±100 the full control effect
Target sequence (Q9UBT6 whole entry, looked up): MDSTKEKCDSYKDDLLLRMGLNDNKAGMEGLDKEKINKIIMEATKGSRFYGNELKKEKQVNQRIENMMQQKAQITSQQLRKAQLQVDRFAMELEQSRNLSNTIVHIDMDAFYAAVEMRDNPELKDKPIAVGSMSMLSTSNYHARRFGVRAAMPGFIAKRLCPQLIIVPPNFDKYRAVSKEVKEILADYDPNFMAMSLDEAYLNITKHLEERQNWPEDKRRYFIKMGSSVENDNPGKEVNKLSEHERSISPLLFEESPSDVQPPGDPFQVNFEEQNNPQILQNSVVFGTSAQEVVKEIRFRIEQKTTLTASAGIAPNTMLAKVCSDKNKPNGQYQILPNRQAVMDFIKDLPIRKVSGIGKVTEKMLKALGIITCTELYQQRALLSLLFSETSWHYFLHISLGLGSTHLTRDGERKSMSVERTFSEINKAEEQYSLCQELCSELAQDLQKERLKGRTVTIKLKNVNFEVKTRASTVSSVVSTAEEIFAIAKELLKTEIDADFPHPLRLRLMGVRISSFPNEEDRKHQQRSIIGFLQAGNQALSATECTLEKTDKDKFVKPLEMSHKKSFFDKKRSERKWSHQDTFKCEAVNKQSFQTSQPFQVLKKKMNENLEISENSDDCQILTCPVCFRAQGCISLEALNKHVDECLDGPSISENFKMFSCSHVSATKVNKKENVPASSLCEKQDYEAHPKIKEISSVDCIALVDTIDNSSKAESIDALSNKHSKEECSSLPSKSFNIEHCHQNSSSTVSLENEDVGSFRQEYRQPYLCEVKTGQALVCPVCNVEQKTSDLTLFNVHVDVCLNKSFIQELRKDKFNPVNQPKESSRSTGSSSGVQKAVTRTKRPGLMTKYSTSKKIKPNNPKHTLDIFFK
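Readout: fluorescence, taken kinetically at 0 and 10 min. Conditions: 10 nM Pol kappa, 15 min RT compound preincubation, 50 nM substrate final. Controls: enzyme-free buffer wells.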
POLH inh – DNA polymerase eta (human) inhibition | Q9Y253 | recombinant Pol eta, fluorescent DNA replication assay | Potency, µM (series often up to 114 µM), for inactives: at the highest dose activity change, negative = inhibition, actives largely listed as inhibitors | 390,000 compounds, 1.2% hits | AID 588591; further: potency means the concentration at half of the fitted maximal effect; on the % scale 0 is the no-effect control and ±100 the full control effect
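Pol eta at 10 nM preincubated with compounds 15 min at room temperature; reaction started with fluorescent substrate (50 nM final) and read kinetically at 0 and 10 min.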
POLI inh – blocks human DNA polymerase iota activity. Potency, µM (top dose mostly 115 µM), for inactives: top-dose activity, negative = inhibition, most hits filed as inhibitors. Pol iota fluorescent replication assay, 10 min. Q9UNA4. 390,000 compounds, 1% hits; further: potency means the concentration at half of the fitted maximal effect
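Fluorescent replication assay read twice, at 0 min and 10 min after adding 50 nM (final) substrate. Enzyme (10 nM) and compounds were first incubated 15 min at room temperature; enzyme-free buffer wells were negative controls.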
POLB inh – blocks human DNA polymerase beta activity. 340,000 compounds, 1.3% hits. Pol beta primer extension/strand displacement, fluorescence kinetic. Potency, µM (highest dose often 114 µM), inactives show at the highest dose activity change, negative = inhibition, hits mostly inhibitors; further: potency means the concentration at half of the fitted maximal effect; on the % scale 0 is the no-effect control and ±100 the full control effect
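Homogeneous kinetic assay of primer extension and strand displacement by 10 nM Pol beta, preincubated 15 min at room temperature with compound before 50 nM substrate (final) was added. Read at 0 and 10 min; four-parameter Hill fit.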
WRN helicase inh – blocks human WRN helicase; Q14191; WRN helicase unwinding, fluorescent forked duplex, kinetic; Potency, µM (highest dose often 114 µM), inactives show at the highest dose activity change, negative = inhibition, hits mostly inhibitors; 360,000 compounds, 0.46% hits; AID 651768; further: potency means the concentration at half of the fitted maximal effect; on the % scale 0 is the no-effect control and ±100 the full control effect; nearly all actives have a fitted effect of over 55% in size
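Kinetic red-fluorescence monitoring (525/598 nm) tracks WRN helicase activity after 100 nM fluorophore-quencher forked duplex and 2 mM ATP are added to 20 nM enzyme pretreated 15 min at room temperature with compound.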
The depositor's hits bear a star; [ ] = another dose, or the depositor's remark. Unless noted, the call rests on the fitted dose curve; in most records, active means well fitted curve in the direction sought with a large enough effect; inconclusive means small, poorly fitted or top-dose-only effect, or another doubt; inactive means no such curve, though single readings can be large; an effect the other way counts as inactive or inconclusive.

How did CCCCC1=CC2=C(c3ccco3)C(=O)C(C)(OC(=O)c3ccc(OC)cc3)C(=O)C2=CN1CCOC (stereo unspecified) do in these assays?
PI5P4Ka inh: -5; Pol kappa inh: -16%; POLH inh: -7%; POLI inh: 6%; POLB inh: -27%; WRN helicase inh: 5%

Results for O=C1CSC(=S)N1/N=C/c1cc(Br)c(O)c(Br)c1 ?
PI5P4Ka inh: -106*; Pol kappa inh: 16µM*; POLH inh: 11µM*; POLI inh: 14µM*; POLB inh: 20µM*; WRN helicase inh: 20µM*

What do the screens show for `COc1cc(/C=C2\SC(=S)N(NC(=O)c3ccccc3OC)C2=O)ccc1O`?
PI5P4Ka inh: -23; Pol kappa inh: -20%; POLH inh: inconclusive; POLI inh: 50µM*; POLB inh: 18µM*; WRN helicase inh: 16µM*

Results for O=C(NCc1cccs1)c1ccc(CSc2nc3ccncc3n2Cc2ccccc2)cc1 ?
Pol kappa inh: -16%; POLH inh: -10%; POLI inh: 55%; POLB inh: -6%

How did O=C1CCCN2N=C(SCC(=O)Nc3nccs3)SC2=N1 do in these assays?
PI5P4Ka inh: -21; Pol kappa inh: -8%; POLH inh: 79µM*; POLI inh: inconclusive; POLB inh: 32µM*; WRN helicase inh: inconclusive

Results for N/C(=N\c1nc(CSc2nnnn2-c2ccccc2)cc(=O)[nH]1)Nc1ccccc1 ?
POLB inh: -1%

What do the screens show for `CCOC(=O)c1c2c3c(c(Cl)ccc3[nH]c1=O)C(=O)c1ccccc1-2`?
PI5P4Ka inh: -22; Pol kappa inh: inconclusive; POLH inh: 79µM*; POLI inh: inconclusive; POLB inh: inconclusive; WRN helicase inh: -19%[11.6 µM]

Results for C=C1/C(=C\C=C2/CCC[C@]3(C)C([C@H](C)CCCC(C)(C)O)CC[C@@H]23)C[C@@H](O)C[C@@H]1O (stereo partly specified) ?
Pol kappa inh: -5%[19.4 µM]

What do the screens show for `O=C(COC(=O)/C=C/c1ccc(F)cc1)Nc1ccc(Cl)cn1`?
PI5P4Ka inh: -2; Pol kappa inh: -4%; POLH inh: 2%; POLI inh: 89%; POLB inh: 3%; WRN helicase inh: 5%

How did Cc1ccc(C)c(NC(=O)c2nnn(Cc3ccc(F)cc3Cl)c2N)c1 do in these assays?
Pol kappa inh: -14%; POLH inh: -22%; POLI inh: 4%; POLB inh: 17%

How did O=C(Nc1cccc(Cl)c1)OCC#CCCl do in these assays?
Pol kappa inh: 27µM*

How did O=C(CCC(=O)Nc1nnc(C2CCCCC2)s1)Nc1ccc(F)cc1 do in these assays?
PI5P4Ka inh: 4; Pol kappa inh: 5%; POLH inh: -18%; POLI inh: 35%; POLB inh: -1%; WRN helicase inh: -4%

How did Cc1nc2cc(N=NC3=C(O)CCCC3=O)ccc2s1 do in these assays?
PI5P4Ka inh: -23; Pol kappa inh: -28%; POLH inh: -16%; POLI inh: 50µM*; POLB inh: -26%; WRN helicase inh: -5%

Results for Cc1cc2ccccc2c[n+]1CC(=O)c1ccc(F)cc1 ?
Pol kappa inh: -3%; POLI inh: 41%

How did CN1/C(=C\C(=O)COC(=O)Cn2nnc(-c3ccccc3)n2)C(C)(C)c2ccccc21 do in these assays?
PI5P4Ka inh: 10; Pol kappa inh: -23%; POLH inh: inconclusive; POLI inh: inconclusive; POLB inh: inconclusive; WRN helicase inh: 50µM*

What do the screens show for `COc1ccc(N(C(=O)c2ccc(Cl)cc2)S(=O)(=O)c2ccc(C)cc2)cc1`?
Pol kappa inh: 5%; POLH inh: -2%; POLI inh: 41%; POLB inh: 1%
